Inconclusive results are not listed. The source made the active and inactive calls. The call rests on the fitted dose curve; in most records, active means well fitted inhibition curve with a large enough effect; inconclusive means small, poorly fitted or top-dose-only effect; inactive means no such curve, though single readings can be large or run the other way.
Potency means the concentration at half of the fitted maximal effect.

The assay can be described thus: InCell qHTS Assay for Inhibitors of the mTORC1 Signaling Pathway in MEF (Tsc2-/-, p53-/-) Cells: Hit Validation.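 Further: phospho-S6 Ser235/236 signal normalized to propidium iodide cell count per well; nearly all actives have a fitted effect of over 75% in size.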 As to conditions: phospho-rpS6 immunofluorescence, 24 h; activity change, negative = inhibition: at 38.3 µM (top of the series). (Quantitative high-throughput screening tests each substance at several concentrations.)
With `O=C(Nc1cccc(NC(=O)c2ccccc2Cl)c1)c1cccc(Br)c1`, the activity change, negative = inhibition was -100%. Same read-out and setting: the same measure for `CCOc1ccc(-c2cnc(NCc3ccc(C(F)(F)F)cc3)n2C)cc1`: -100%. As to `CCS(=O)(=O)c1ncc(Cl)c(C(=O)N2CCN(c3ccc(OC)cc3)CC2)n1`, the Potency is 4.65 µM (active). In the case of `COc1ccccc1C(=O)Nc1ccc(-c2cc(C(F)(F)F)nn2-c2ccccc2)cc1`, the activity change, negative = inhibition was -100%. Still for that read-out and setting: the same measure for `COc1ccc(S(=O)(=O)NCCc2sc3nc(-c4ccc(C)cc4)nn3c2C)cc1F`: -100%; for `CCc1cnc2c(c1SCC(=O)NCc1ccc(F)cc1)c(=O)n(C)c(=O)n2C`: -100%.

For the compound `CCOC(=O)Cn1c(=O)c2c(nc(N3CCOCC3)n2Cc2ccccc2)n(C)c1=O`, the Potency is 11.7 µM (active). Consider `COc1cc(C(=O)n2nc(C)c(Sc3ccc(Cl)cc3)c2C)cc(OC)c1OC`, for which the activity change, negative = inhibition is -100%.

As to `C=C(C)CSc1nc(-c2ccccc2)cc(-c2ccc(OC)cc2)c1C#N`, the activity change, negative = inhibition was -100%. Same read-out and setting: the same measure for `Cc1cc(OCC(=O)Nc2cc(-c3nc4ccccc4[nH]3)ccc2C)ccc1Cl`: -100%; for `COc1cccc(-n2c(-c3ccc(C)cc3)cc3c2CC(C)(C)CC3=O)c1`: -6.41%. `Cc1ccc(CN2C(=O)C(=O)c3cc(Br)cc(C)c32)cc1`: the Potency was 18.5 µM (active). Turning to `O=C(NCc1ccccc1Cl)C(=O)NCC(c1cccs1)S(=O)(=O)c1cccs1` (configuration not stated), the activity change, negative = inhibition is -100%. Still for that read-out and setting: the same measure for `CCc1nn(CC(=O)NCc2ccccc2Cl)c(=O)c2cccn12`: -100%. As to `CCOC(=O)c1ccc(NC(=O)c2nc(S(=O)(=O)Cc3ccccc3)ncc2Cl)cc1`, the Potency is 4.14 µM (active). Still for that read-out and setting: the same measure for `Cc1ccccc1CS(=O)(=O)c1ncc(Cl)c(C(=O)Nc2nnc(C(C)C)s2)n1`: 18.5 µM (active). In the case of `CC1CCCCN1c1nnc(NC(=O)Nc2ccccc2F)s1` (configuration not stated), the activity change, negative = inhibition was -100%. In the case of `COc1cc(NC(=O)c2cccc3c2C(=O)N(C2CCCCC2)C3)cc(OC)c1OC`, the activity change, negative = inhibition was -100%.

As for `CCOc1cc(CNc2ccc(O)cc2)ccc1OCc1ccc(Cl)cc1`, the activity change, negative = inhibition was -100%. Regarding `Cc1cccc(CS(=O)(=O)c2ncc(Cl)c(C(=O)NCc3ccccc3)n2)c1`, the Potency is 10.4 µM (active).

As for `CCOC(=O)c1cnc2ccc(OC)cc2c1NCCc1ccccc1`, the activity change, negative = inhibition was -100%. On the same count and under the same terms, the same measure for `O=C(Nc1ccc(Cl)c(C(F)(F)F)c1)c1ccc2c(c1)CCN2S(=O)(=O)c1ccccc1`: -100%. The same measure, in the same setting: the same measure for `Cc1c(C(=O)OC2CCC(C)CC2)[nH]c2c1C(=O)CC(c1ccccc1Cl)C2` (configuration not stated): -100%; for `Cc1ccc(C)c(N2CCN(CCCNC(=O)C3COc4ccccc4C3)CC2)c1` (configuration not stated): -100%; for `COc1ccc(OCC(=O)NCc2ccc3c(c2)CCN3C(=O)c2ccccc2)cc1`: -100%. On the same count and under the same terms, the same measure for `COc1ccc(Cn2c(C(=O)O)c(CNCc3ccc(SC)cc3)c3ccc(OC)cc32)cc1`: -100%; for `Cc1ccc(-c2nnc(C3CCN(S(=O)(=O)c4ccc(C)c(C)c4)CC3)o2)cc1`: -100%; for `O=C(NC1CCCCC1)/C(=C/c1ccc(Cl)cc1)NC(=O)c1ccccc1`: -22.5%.

As for `O=S(=O)(NCc1nc2cccnc2n1Cc1ccccc1Cl)c1ccc(F)c(Cl)c1`, the activity change, negative = inhibition was -100%.

In the case of `O=C(Nc1ccc(Cl)cc1)c1cc(S(=O)(=O)N2CCCc3ccccc32)ccc1F`, the activity change, negative = inhibition was -100%. The same measure, in the same setting: the same measure for `Cc1cccc(-c2nc3c(cnn3-c3ccccc3)c(=O)n2-c2ccc(Br)cc2)c1`: -100%.

As for `CCOc1ccc(S(=O)(=O)N(C(C)=O)c2ccc3oc(C)c(C(=O)OC)c3c2)cc1`, the activity change, negative = inhibition is -100%. Still for that read-out and setting: the same measure for `Cc1ccc(S(=O)(=O)c2nnn3c2nc(NCc2cccs2)c2sccc23)cc1`: -100%. Still for that read-out and setting: the same measure for `CCC1CCc2nc3sc(C(=O)Nc4ccc(C)cc4)c(N)c3cc2C1` (configuration not stated): -100%; for `COc1ccccc1NC(=O)CSc1ccc(-c2ccccn2)nn1`: -100%. The same measure, in the same setting: the same measure for `CN(CCCNC(=O)c1cc2c(Cl)nc3ccccc3c2s1)Cc1ccccc1`: -100%; for `CC(C)N(C(=O)Cn1cc(S(=O)(=O)Cc2ccc(Cl)cc2)c2ccccc21)C(C)C`: -100%.

For the origin of these results see PubChem BioAssay AID651791 (National Center for Advancing Translational Sciences (NCATS), 2012).
